Test results: PubChem BioAssay AID743279 (National Center for Advancing Translational Sciences (NCATS), 2014)
Out of some 360,000 compounds screened, about 17,000 (4.7%) were called active. Another 5% or so got no clear call; they are omitted. This excerpt belongs to a sample that is enriched for actives. Unmarked numbers belong to inactive results. No stated cut-off is given here; in the data, active means activity change below about -50%; inconclusive means mostly about -30% to -49%; inactive means weaker than that.

assay: qHTS for Inhibitors of Inflammasome Signaling: IL-1-beta AlphaLISA Primary Screen; settings: THP-1 LPS/ATP IL-1B secretion, 16 h; at 57.5 µM, stronger effect = lower value
Text: Inflammasomes are a set of intracellular multi-protein complexes that enable autocatalytic activation of inflammatory caspases and drive the innate immune response to counter harmful agents. […] A qHTS assay, based on AlphaLISA technology, was developed to screen the Molecular Libraries Small Molecule Repository (MLSMR) to look for novel inflammasome inhibitors. The assay detects IL-1B using AlphaLISA anti-IL-1B acceptor and donor beads. A decreased emission signal, indicating reduced IL-1B secretion, is the desired outcome for this assay. NIH Chemical Genomics Center [NCGC] NIH Molecular Libraries Probe Centers Network [MLPCN] MLPCN Grant: MH095513 Assay Provider: Shyam Biswal Ph.D., Johns Hopkins University Immunity. 2012 Jul 27;37(1):85-95. PMID: 22819042 [2] Curr Pharm Des. 2012;18(16):2320-8. PMID: 22390695
Three microliters containing 3000 THP-1 cells were dispensed into the wells of solid, white, tissue culture treated Greiner 1,536-well plates. Library compounds and positive control, Glyburide, were pin-transferred (23 nL) by a Kalypsys pin-tool equipped with a 1,536-pin array, resulting in final compound concentration ranges of 2.5 nM to 57.5 uM. After 1 hr of cell culture incubation (37 °C, 5% CO2), 1 microL of 1 microg/mL lipopolysaccharide (250 ng/mL, final) and 5 mM ATP (1.25 mM, final) were added to stimulate the cells. After 16 hr of cell culture incubation with the compounds, 1.5 uL of anti-IL-1B acceptor beads (6 ug/mL, final) and biotinylated antibody (0.6 nM, final) were added to the plate, followed by a 1 hr incubation at ambient temperature. To detect the secreted IL-1B, 1.5 uL of AlphaLISA SA-Donor beads (24 ug/mL, final) were added, followed by 30 min of incubation in the dark at ambient temperature. The AlphaLISA signal was read by a PerkinElmer EnVision plate reader with an ultrasensitive luminescence detector and 1536 Plate HTS AlphaScreen aperture (excitation of 680nm and emission of 615nm).
On the % scale 0 is the no-effect control and ±100 the full control effect.

Compound | activity change
O=C(N/N=C/c1cccc(Br)c1)c1ccc(N2CCCC2=O)cc1 | -55.3% (active)
CC[C@@]12C(=O)N(c3ccccc3)C(=O)N1[C@H](c1ccc(Br)cc1)[C@@H]1C(=O)N(C(C)(C)C)C(=O)[C@@H]12 | 12%
COc1cnn(-c2ccc([N+](=O)[O-])cc2)c(=O)c1Cl | -16.9%
Cc1nc2ccccn2c(=O)c1NC(=O)c1ccc(Br)o1 | 9.2%
O=C(COC(=O)COc1ccccc1F)Nc1cccc(S(=O)(=O)N2CCCCC2)c1 | -4.52%
N#Cc1ccc(-c2nc3c(Cl)cc(C(F)(F)F)cn3c2Cc2ccccc2C(F)(F)F)cc1 | 23.1%
O=C(Nc1cccc2ccccc12)NC1CC1 | -13.6%
Cc1cc2c(C)nc(N/N=C/c3ccccc3)nc2o1 | -78.8% (active)
COc1ccc(OC)c(S(=O)(=O)n2c([N+](=O)[O-])cnc2C)c1 | 0.96%
Cc1cccc(C(=O)C(O)(c2ccccc2)C2CCCCC2=O)c1 (centres undefined) | 16.6%
CC(C)(C)c1nnc2sc(SCC(O)=C(C#N)c3nc4ccccc4[nH]3)nn2c1=O | 20.2%
COc1cc(OC)c(C(=O)NNC(=O)c2ccc(NS(=O)(=O)c3cccs3)cc2)cc1OC | -0.853%
CC1(C(=O)NCc2cccc3ccccc23)CCN1Cc1ccc(-c2ccccc2)o1 (centres undefined) | -22.3%
CN(C)CCN(C(=O)C1CCCCC1)c1nc2cc3c(cc2s1)OCO3 | -5.98%
O=C(NCCOc1ccccc1Cl)C(=O)Nc1ccccc1 | inactive
CC(C)S(=O)(=O)c1csc(NC(=O)Nc2ccc(Cl)cc2)c1Cl | -95.1% (active)
O=C(NNc1nc(N2CCCC2)nc(N2CCCC2)n1)c1ccccc1 | -0.122%
CCCCC(O)(CCCC)C(=O)NN(C(=O)CCl)c1ccccc1 | -78.2% (active)
CCCc1cc(=O)n2[nH]c(SCc3ccccc3)nc2n1 | 12.3%
O=C(CN1CCN(c2ncc(C(F)(F)F)cc2Cl)CC1)Nc1ccc2c(c1)OCO2 | -50.6% (active)
Cc1cnc(C(=O)OCc2c(C)cc(C(C)(C)C)cc2C)cn1 | -4.05%
CNc1ccc(NC(C)=O)cc1[N+](=O)[O-] | -5%
CC(C)CCNC(=O)c1cccnc1Sc1ccccc1 | -7.52%

Compound | activity change
CCCCNC(=O)CN1C(=O)NC(Cc2ccccc2)(Cc2ccccc2)C1=O | 4.67%
Cc1cccc(NC(=S)NCCN(C2CCCCC2)C2CCCC2)c1 | -63.3% (active)
CNc1nc(Nc2ccc(C)c(Cl)c2)nc(N)c1[N+](=O)[O-] | -21.8%
CCNC(=O)C1(C)CCCN(Cc2noc(-c3ccccc3OC)n2)C1 (centres undefined) | -5.34%
COCCNc1cc(-c2ccccc2)nc2cc(-c3cccc(F)c3)nn12 | -67.2% (active)
Cc1nnc(SCC(=O)N2c3ccccc3C(C)(c3ccc(Cl)cc3)CC2(C)C)s1 (centres undefined) | -71.6% (active)
Cc1ccc(NS(=O)(=O)c2cc3c(cc2C)NC(=O)CO3)cc1 | -0.465%
O=C(CN1C(=O)NC2(CCc3ccccc32)C1=O)NC1CCCCC1 (centres undefined) | -10.5%
CCc1noc(C)c1C(=O)NNC(=O)c1ccc(F)cc1 | 10.8%
COc1ccc(Cl)cc1-c1cc(C(=O)Nc2cc(OC)c(OC)c(OC)c2)[nH]n1 | -10.3%
COc1cc(C(=O)OCC(=O)N(CC(C)C)C2CCS(=O)(=O)C2)ccc1OCC(C)C (centres undefined) | -19.9%
Cc1ccccc1OS(=O)(=O)c1cccc([N+](=O)[O-])c1 | 27.3%
O=C(COC(=O)c1ccncc1)Nc1ccc2c(c1)OCO2 | 7.7%
COc1ccc(OC)c(-c2csc(NC(=O)COC(=O)C3CC3)n2)c1 | -8.53%
COc1cccc2cc(C(=O)N(C)C)c(=O)oc12 | -12.7%
COc1cccc(NC(=O)CN(C)C(=O)c2cc(Cl)nc3ccccc23)c1 | 17.2%
CCOC(=O)c1cc(-c2sc(NC(=O)c3ccccc3)nc2C)n(CCO)n1 | -3.33%
COc1cccc2oc(CCc3ccccc3)cc(=O)c12 | -5.15%
CC(=O)N1CCN(S(=O)(=O)c2c(F)cc(F)c(Cl)c2F)CC1 | -92.4% (active)
CC1(C)OC(=O)C2=C(C[C@@H](C3CCCC3)O[C@@H]2c2ccc(Cl)cc2)O1 | 30.2%
CCOc1ccc(S(=O)(=O)N2CCN(C(=S)NCC3CCCO3)CC2)cc1 (centres undefined) | 8.09%
CN(C)CCN(C(=O)CN1C(=O)c2ccccc2C1=O)c1nc2cc3c(cc2s1)OCCO3 | 10%
CCOC(=O)/C(=N\Nc1cc(Cl)ccc1Cl)N1CCN(C)CC1 | 19%

Compound | activity change
CCOc1ccc(C(=O)Nc2ccncc2)cc1 | -73.6% (active)
Cc1ccc2cccc(OCCCOc3ccccc3CO)c2n1 | -5.38%
Cc1nn(C(C)C(=O)NCCC2=CCCCC2)c(=O)c2nn(-c3ccccc3)c(C)c12 (centres undefined) | 14.5%
CC(=O)Nc1ccc(S(=O)(=O)NC(C)C(=O)OCC(=O)NC2CCCC2)cc1 (centres undefined) | 0%
O=C(NOCc1ccccc1)c1cccc([N+](=O)[O-])c1 | -14.2%
Cc1ccc2c(c1)C(c1ccccc1)N(C(=O)c1ccc(F)cc1)CC(=O)N2 (centres undefined) | 22.3%
O=C1OC(Cc2ccccc2)C(c2ccccc2)C1=O (centres undefined) | -4.65%
O=C(/C=C/c1ccc(Cl)cc1Cl)NCc1ccco1 | -10.5%
COc1ccc2occ(C(=O)c3ccc(N=C(C)N(C)C)cc3)c2c1 | -57% (active)
Cn1c(-c2ccccc2)c[n+]2c1CCCCC2 | -10.2%
CC(CN1CCC(n2nccc2NC(=O)C2CCCC2)CC1)c1ccccc1 (centres undefined) | -14%
COc1cc(/C=C2\SC(=O)NC2=O)ccc1OCc1ccc(Cl)nc1 | 11.8%
CN1C(=O)c2ccc(C(=O)Nc3ccc(Br)cn3)cc2C1=O | -0.113%
Cc1ccc2c(c1)c1ncnc(N3CCc4ccccc4C3)c1n2C | -19.9%
O=c1oc2c(CN3CCCCC3)c(O)ccc2c2c1CCCCC2 | 11%
Cc1ccsc1/C=C1\SC(N2CCOCC2)=NC1=O | -26%
Cc1ccc2c(c1)C1CN(C)CCC1N2C(=S)Nc1ccc(Cl)cc1Cl (centres undefined) | -84.8% (active)
Cc1ccc(-c2csc(NC(=O)C3=COCCO3)n2)cc1C | -88.1% (active)
O=C1C=C(c2ccc(Cl)cc2)C(=O)N1Nc1ccccc1 | -76.1% (active)
COc1cc2c(cc1OC)CN(CC(=O)Nc1ccc(F)cc1)CC2 | 14%
Cc1ccc(OCC(=O)Nc2ccc(NC(=O)c3cccs3)cc2)c(C)c1 | -1.3%
COc1cccc(CC2(CO)CCCN(Cc3ccc(OC(F)F)cc3)C2)c1 (centres undefined) | -9.05%
CC(=O)NC(Cc1c[nH]c2ccccc12)C(=O)O (centres undefined) | 35%

Compound | activity change
CC1CCCCC1NC(=O)/C(C#N)=C/C=C/c1ccccc1[N+](=O)[O-] (centres undefined) | -103% (active)
O=C(/C=C/c1ccco1)NC(=S)Nc1ccccc1Br | -18.4%
CN(c1ccc(OCC(=O)NC2=NCCS2)cc1)S(=O)(=O)c1ccc(F)cc1 | 12%
CC1Cc2[nH][nH]c(=O)c2C(C2CCCC2)O1 (centres undefined) | 16.7%
O=C(NC1CCCC1)C1c2ccccc2OCC(=O)N1CC(F)(F)F (centres undefined) | 35.1%
CCCOc1ccc(NC(=O)C2CCCNC2=O)cc1 (centres undefined) | -6.06%
N#C/C(=C\c1ccccc1C(F)(F)F)C(=O)Nc1ccccc1F | -50.4% (active)
O=C(C(Cc1ccccc1)n1cccc1)N1CCN(C2CCCCC2)CC1 (centres undefined) | 8.33%
CC(C)NC(=O)C1(C)CCCCCN1C(=O)c1ccc(-c2ccccc2)cc1 (centres undefined) | -2.6%
Cc1cccc(NS(=O)(=O)c2ccc(C)c(C(=O)NCC(c3ccccc3)N(C)C)c2)c1 (centres undefined) | -29.1%
CCN(CC(=O)Nc1c(F)cccc1F)C(=O)c1ccc(-c2ccc(C(C)=O)cc2)o1 | -9.45%
Oc1ccc(/C=N/N(Cc2ccccc2)c2ccccc2)cc1 | -72.7% (active)
CCOC(=O)C1=C(C)N=c2s/c(=C\C(=O)OC)c(=O)n2C1c1ccc(OC)cc1 (centres undefined) | 10.3%
C[C@H](O)[C@@H]1C(=O)N2CCc3ccc(N4CCOCC4)cc3[C@@H]2C[C@@H]1N(C)C(=O)C(C)(C)C | 0%
CC1(C(=O)Nc2cccc(Oc3ccccc3)c2)CCN1Cc1ccccc1Cl (centres undefined) | -0.171%
CC(=O)c1ccc(Nc2nc(C(N)c3ccccc3Cl)cs2)cc1 (centres undefined) | 49.4%
COc1ccc(C2NC(=O)c3ccccc3N2)cc1 (centres undefined) | -24.2%
c1ccc2c(c1)OC1OC2Oc2ccccc21 | 10.9%
O=C(CC(O)(C(F)(F)F)C(F)(F)F)Nc1ccc(Cl)c(Cl)c1 | -71.8% (active)
O=C(NCc1cccc(C(F)(F)F)c1)c1ccc2sc(COCCO)nc2c1 | 28.9%
